Only a selection was taken, and hits are over-represented in it overall.
Tgondii IFNg: blocks Toxoplasma gondii growth in the presence of IFN-gamma; Toxoplasma gondii growth in IFN-gamma-treated host cells; stronger effect = lower value; activity change, negative = inhibition, % (concentration not given with the values); 69,000 tested, 3.8% active; in the data active = activity change below about -70%, passing the limit was not always enough;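 note: host cells are HeLa cells infected with Toxoplasma gondii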
Numbers stand for hits; ! = a repeat was not active.

For O=C(c1cccs1)N1CCC2(CC1)Nc1cccnc1NC2=NCc1ccccc1 the results were Tgondii IFNg inactive.
Screening O=C(CSc1cccs1)Nc1ccc(F)c(Cl)c1 returned Tgondii IFNg inactive.
O=C(NCCc1ccco1)C1CCCN(C2CCN(Cc3ccncc3)CC2)C1 (centres undefined) was read as Tgondii IFNg inactive.
`O=C(NC1CCCCNC1=O)c1cn(S(=O)(=O)c2ccccc2)c2ccccc12` (centres undefined) gave Tgondii IFNg inactive.
Screening Cc1nc(CC2CCCN(S(=O)(=O)c3cn(C)cn3)C2)cc(Nc2ncc(C)s2)n1 (centres undefined) returned Tgondii IFNg -97.
For Cc1nc(-c2ccc(F)cc2)sc1CCNC(=O)c1ccccc1Br the results were Tgondii IFNg inactive.
`Cc1nc(C(=O)Nc2ccccc2Cl)cc2c1[nH]c1ccccc12` gave Tgondii IFNg -81.
`CC(C)n1nc(-c2cc3cc(O)ccc3[nH]2)c2c(N)ncnc21` gave Tgondii IFNg inactive.
FC(F)(F)c1ccc(-c2nnc3ccc(N4CCCCC4)nn23)cc1 was read as Tgondii IFNg -109.
Screening CO[C@@H]1CCN(c2ccc(C)nn2)[C@H]1Cc1ccccc1 returned Tgondii IFNg inactive.
For O=C(c1ccco1)N1C[C@H](OCCCn2cccn2)[C@@H]2OCCC[C@@H]21 the results were Tgondii IFNg inactive.
For CN(C)CC(=O)N1CCC(F)(F)C2(CCN(c3ncccc3F)C2)C1 (centres undefined) the results were Tgondii IFNg inactive.
Screening CCOC(=O)c1cccc(NC(=O)Nc2ccc(-c3nc(-c4cc(C)ccc4C)co3)cc2)c1 returned Tgondii IFNg inactive.
For CCOC(=O)c1cc(C2CC2)nc2c1c(=O)n(Cc1nc(-c3ccccc3Cl)oc1C)c(=O)n2C the results were Tgondii IFNg inactive.
COc1ccc(-c2nc3c(s2)CN(C(=O)Nc2cccc(SC)c2)CC3)cc1 was read as Tgondii IFNg -115.8.
CN(C)CCN1CC(C(=O)Nc2ccc(N3CCCC3)c3nonc23)CC1=O (centres undefined) was read as Tgondii IFNg inactive.
Screening COc1cc2c(N3CCN(C(=O)Nc4ccc(OC(C)C)cc4)CC3)ncnc2cc1OCCCN1CCCCC1 returned Tgondii IFNg inactive.
O=C(NC1CC1)c1nc(Nc2ccc(F)cc2)c2ccccc2n1 was read as Tgondii IFNg inactive.
Screening FC(F)(F)c1cccc(OCc2ccc(-c3ncns3)cc2)c1 returned Tgondii IFNg inactive.
Screening CO[C@@H]1CN(C)C(=O)c2cc(NC(=O)c3cnccn3)ccc2OC[C@H](C)NC[C@H]1C returned Tgondii IFNg inactive.
CCS(=O)(=O)N1CC[C@@H](O)[C@@H]1Cc1cnn(C)c1 was read as Tgondii IFNg inactive.
For Cc1ccc(NC(=O)Cn2c(=O)cc(-c3nc(C4CC4)no3)c3ccccc32)cc1F the results were Tgondii IFNg inactive.
CCC(C(=O)NCc1cc(Cl)c2c(c1)OCCCO2)n1nc(C)cc1C (centres undefined) was read as Tgondii IFNg inactive.
Screening COc1ccccc1NC(=O)c1nnn(Cc2nc(-c3ccc(Cl)cc3)oc2C)c1C returned Tgondii IFNg inactive.
Screening Cc1ccc(CN2CCOCC3(C2)CN(c2cccnc2)C(=O)CO3)s1 (centres undefined) returned Tgondii IFNg inactive.
O=C(NCCCCc1ccccc1)c1ccccc1 was read as Tgondii IFNg -82.
Screening CCOc1cccc(CC(=O)N2CCc3c([nH]c4ccccc34)C2c2ccc(Cl)cc2)c1OCC (centres undefined) returned Tgondii IFNg inactive.
Screening CC[C@@]1(C2O[C@@H](C3O[C@@](O)(CO)[C@H](C)C[C@@H]3C)C[C@@H]2C)CC[C@H]([C@]2(C)CC[C@]3(C[C@H](O)[C@@H](C)[C@@H]([C@@H](C)[C@@H](OC)[C@H](C)C(=O)O)O3)O2)O1 (some centres undefined) returned Tgondii IFNg -80.
Screening O=C1CO[C@H]2CN(c3ncc(F)cn3)C[C@@H]2N1CC1CC1 returned Tgondii IFNg inactive.
Screening Cc1[nH]cnc1CN(C)C1CCCc2ccccc21 (centres undefined) returned Tgondii IFNg inactive.
Screening CC(C)c1ccc(/C=C/C(=O)O)cc1 returned Tgondii IFNg inactive.
For CCOc1ccc(S(=O)(=O)N2CCc3nc(-c4ccc(OC)cc4)sc3C2)cc1 the results were Tgondii IFNg inactive.
For CCOc1ccc(-c2nc3c(s2)CN(S(=O)(=O)c2cc(F)ccc2C)CC3)cc1 the results were Tgondii IFNg -95.
Screening Cc1cc(C)n(-c2ncc(C#N)c(N)n2)n1 returned Tgondii IFNg inactive.
O=C(O)C1CC(=O)N(Cc2cnc3ccccc3c2)C1 (centres undefined) was read as Tgondii IFNg inactive.
Screening C[C@@H]1CCCCO[C@@H](CN(C)S(=O)(=O)c2ccc(Cl)cc2)[C@@H](C)CN([C@H](C)CO)C(=O)c2cc(NC(=O)Nc3ccc(C(F)(F)F)cc3)ccc2O1 returned Tgondii IFNg inactive.
CN1C(=O)c2cc(NC(=O)Nc3cccc(C#N)c3)ccc2OC[C@H]2O[C@@H](CC(=O)Nc3ccc4c(c3)CCC4)CC[C@@H]21 was read as Tgondii IFNg inactive.
`O=C(Cn1c(=O)ccc2cc(S(=O)(=O)N3CCCC3)ccc21)Nc1ccc(F)cc1` gave Tgondii IFNg inactive.
Screening CC(C)CCNC(=O)c1nc(Nc2ccc(F)cc2)c2ccccc2n1 returned Tgondii IFNg inactive.
`CCN1c2cc(C)ccc2-n2cccc2C12CCN(C(=O)NCc1ccco1)CC2` gave Tgondii IFNg inactive.
For COC(=O)C[C@H]1CC[C@@H]2[C@@H](COc3ccc(NC(=O)Nc4cccc(C#N)c4)cc3C(=O)N2C)O1 the results were Tgondii IFNg -79.
